The whole screen tested about 310,000 compounds, of which about 14,000 (4.5%) showed an effect of 50% or more. Effects have a minus sign here. This excerpt belongs to a sample that is enriched for strong results.

Consider 57 compounds from paper PMC4336329 (PLoS ONE, 2015).
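Also: peak tail current of the secondary pulse compared with the same well before compound.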

For the test, the target named is human ether-à-go-go-related gene (hERG) potassium channel (human, UniProt Q12809). Put plainly: primary screen, population patch clamp on CHO cells stably expressing hERG; higher = less effect of the substance.
human ether-à-go-go-related gene (hERG) potassium channel, sequence (Q12809 whole entry, looked up): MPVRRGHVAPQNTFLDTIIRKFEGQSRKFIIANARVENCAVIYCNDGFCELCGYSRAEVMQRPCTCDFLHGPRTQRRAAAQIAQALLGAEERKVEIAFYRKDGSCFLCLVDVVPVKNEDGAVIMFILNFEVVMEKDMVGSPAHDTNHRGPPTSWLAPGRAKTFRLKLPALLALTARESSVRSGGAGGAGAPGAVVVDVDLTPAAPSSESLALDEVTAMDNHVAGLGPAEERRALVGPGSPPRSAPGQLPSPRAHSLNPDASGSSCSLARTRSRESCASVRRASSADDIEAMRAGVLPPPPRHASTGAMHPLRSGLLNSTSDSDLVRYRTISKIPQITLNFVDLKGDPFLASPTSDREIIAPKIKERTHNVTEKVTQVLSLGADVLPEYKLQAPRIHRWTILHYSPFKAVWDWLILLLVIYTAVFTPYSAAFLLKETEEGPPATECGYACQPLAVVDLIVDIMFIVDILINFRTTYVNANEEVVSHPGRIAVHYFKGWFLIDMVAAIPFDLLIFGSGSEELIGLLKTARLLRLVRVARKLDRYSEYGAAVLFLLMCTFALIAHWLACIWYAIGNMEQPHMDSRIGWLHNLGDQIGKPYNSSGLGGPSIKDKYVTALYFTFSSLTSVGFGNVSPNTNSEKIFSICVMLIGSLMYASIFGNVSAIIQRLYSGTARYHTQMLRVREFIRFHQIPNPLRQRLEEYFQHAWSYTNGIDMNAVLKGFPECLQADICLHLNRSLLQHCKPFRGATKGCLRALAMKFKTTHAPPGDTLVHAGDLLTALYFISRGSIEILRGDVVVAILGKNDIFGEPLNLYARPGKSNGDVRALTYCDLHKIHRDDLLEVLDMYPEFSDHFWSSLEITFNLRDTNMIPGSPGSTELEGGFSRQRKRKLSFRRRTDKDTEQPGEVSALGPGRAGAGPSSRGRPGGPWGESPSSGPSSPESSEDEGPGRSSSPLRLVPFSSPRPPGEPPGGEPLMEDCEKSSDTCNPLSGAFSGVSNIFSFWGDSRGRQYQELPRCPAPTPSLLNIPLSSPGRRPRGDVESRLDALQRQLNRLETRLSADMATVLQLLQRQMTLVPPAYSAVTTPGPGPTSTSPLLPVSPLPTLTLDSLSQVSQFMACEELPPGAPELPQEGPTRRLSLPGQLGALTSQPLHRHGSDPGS
Take `CCOC(=O)c1cnc(SC)nc1Oc1cccc(NS(=O)(=O)c2ccc(C)cc2)c1`: the “hERG current change (%, negative = inhibition) at 10uM” value was determined as -6.83%.
Next, `O=S(=O)(c1ccccc1)c1nc(-c2ccc(F)cc2)oc1NCC1CCCO1` (stereo not drawn): -34.6%; `Cl.Fc1ccc(CCNCc2cccc(Cl)c2)cc1`: -16.5%; `CCOC(=O)C1CCCN(C(=O)c2cnn3c(C(F)F)cc(-c4ccc(C)cc4)nc23)C1` (stereo not drawn): -38.4%.
For `Cc1ccc(-c2nc(N/N=C/c3ccncc3)c3ccccc3n2)cc1`, the “hERG current change (%, negative = inhibition) at 10uM” value is 3.06%.
The same measure for `CCCNS(=O)(=O)c1ccc(OCC(=O)NCc2ccc3c(c2)OCO3)cc1`: -23.8%; for `CC(=O)c1c(C)[nH]c(C(=O)COC(=O)CCCOc2ccccc2)c1C`: 18.7%; for `CCOc1ccc(/C=N/NC(=O)c2ccc(Cn3cc(Br)cn3)o2)cc1`: -56.4%.
The same measure for `O=C(NCC1OCCc2ccccc21)c1ccc(NC(=O)c2cccc(Br)c2)cc1` (stereo not drawn): 2.42%; for `COc1ccc(NC(=O)NCc2ccc3c(c2)OCO3)c(OC)c1`: 11.5%; for `CCN(CC)S(=O)(=O)c1ccc(C)c(NC(=O)CN2CCN(C)CC2)c1.O=C(O)C(=O)O`: -12.4%.
Next, `CCC(=O)c1ccc(N2CCN(C(=O)c3ccccc3Br)CC2)c(F)c1`: -26.8%; `COc1cccc(O)c1CN1CCCC(C(=O)c2cccc(C(F)(F)F)c2)C1` (stereo not drawn): -57.5%.
As for `Cc1c(C#N)c(NC(=O)c2ccccc2)n(Cc2ccccc2)c1C`, the “hERG current change (%, negative = inhibition) at 10uM” value was 2.21%.
The same measure for `CCn1cc(C(=O)NCC(OC)OC)c(=O)c2cc(S(=O)(=O)N(C)C3CCCCC3)ccc21`: -44.2%; for `O=C(O)c1ccc(NS(=O)(=O)c2ccc(Cl)c(Cl)c2)cc1O`: -1.71%; for `COc1cc(/C=N/NC(=O)c2cc(C3CC3)[nH]n2)ccc1O`: -12.7%.
Regarding `COc1cc2ccccc2cc1C(=O)Nc1nnc(-c2ccncc2)o1`, the “hERG current change (%, negative = inhibition) at 10uM” value is -52.3%.
The same measure for `COC(=O)c1ccccc1NC(=O)CC(NCc1ccccc1)C(=O)O` (stereo not drawn): -20.7%.
The same measure for `Cc1ccc(Nc2nc(N)nc(CSC(=S)N3CCN(c4ccccc4)CC3)n2)cc1`: 8.32%; for `O=C(/C=C/c1ccc(Cl)cc1Cl)N1CCN(c2ccccc2[N+](=O)[O-])CC1`: -72.7%; for `CCOc1cc(NS(C)(=O)=O)c(OCC)cc1NC(=O)c1cccs1`: -15.8%.
Next, `COc1cccc(C2CC(c3cccc(OC)c3)n3nc(N)nc3N2)c1` (stereo not drawn): -4.11%; `O=C(c1ccc(O)cc1)c1ccc(C(=O)O)c(C(=O)O)c1`: 23.2%; `Cc1ccc(C)c(CN2CCC(CNC(=O)Nc3ccc(F)c(Cl)c3)CC2)c1`: -65%.
As for `COc1ccc(/C=C(\NC(=O)c2ccco2)C(=O)NCCc2nc3ccccc3[nH]2)cc1`, the “hERG current change (%, negative = inhibition) at 10uM” value is -42.6%.
Next, `Cc1ccc(N(CC(=O)N2CCOCC2)S(=O)(=O)c2ccccc2)cc1`: -2.35%; `CN(C)c1ccc(Nc2cc(Cl)ncn2)cc1`: 1.65%.
Next, `COC(=O)Cc1c[nH]c2cccc(OCC(O)CN(Cc3ccc([N+](=O)[O-])cc3)C(C)(C)C)c12.Cl` (stereo not drawn): -4.66%; `Cc1ccc(C2CC(=O)C(C=NCCN3CCN(C(=O)Cc4ccccc4)CC3)=C(O)C2)cc1` (stereo not drawn): -42.8%.
Next, `C=CCn1c(=O)/c(=C/c2ccc(F)cc2)s/c1=C(\C#N)c1nnc2n1CCCCC2`: -59.9%.
With `CCOC(=O)C1CCN(c2nc(-c3ccc(C)cc3)nc3ccccc23)CC1`, the “hERG current change (%, negative = inhibition) at 10uM” value is recorded as 15.4%.
As to `O=C(CN1CCSCC1)N/N=C/c1ccc(Cl)cc1`, the “hERG current change (%, negative = inhibition) at 10uM” value is listed as -12.5%.
The same measure for `COc1cc2ncc(C(=O)c3ccccc3)c(N3CCN(Cc4ccccc4)CC3)c2cc1OC`: -12.9%; for `Cc1cc(NC(=O)CCN2CCC(C)CC2)ccc1Br.Cl`: -57.6%.
As to `COc1ccc(COCC(O)CN2CCC(C(N)=O)CC2)cc1OC` (stereo not drawn), the “hERG current change (%, negative = inhibition) at 10uM” value was -7.47%.
Next, `CCN1CCN(c2cc(C)c3cc(NC(=S)NCCN(C)C)ccc3n2)CC1`: 3.21%; `Nc1nc2ccccc2n1CCOc1ccc(F)cc1`: -67.9%; `COc1ccc(S(=O)(=O)Nc2ccccc2C(=O)N2CCOCC2)cc1C`: -0.937%.
Next, `O=C(Cc1ccccc1)NCC(=O)N/N=C/c1ccc(C(=O)O)cc1`: 12.3%.
Next, `CCOc1ccc(NC(=O)CCN2CCN(c3ccccc3F)CC2)cc1`: -20.2%; `O=C(Nc1cc(C(F)(F)F)ccc1N1CCOCC1)c1ccco1`: 6.93%.
For the compound `CCN(CC(=O)NCc1cccs1)CC(=O)Nc1c(Cl)ccc(C)c1Cl`, the “hERG current change (%, negative = inhibition) at 10uM” value turned out to be -16.8%.
Next, `CCCCN(C(=O)c1cc2c(s1)CCC2)c1c(N)n(CCCC)c(=O)[nH]c1=O`: -0.537%; `O=C1CC(c2cc(-c3ccccc3)no2)C1`: -9.96%.
The same measure for `CC(C)(C)c1ccc(OC(=O)N2CCOCC2)cc1`: 14%; for `O=C(COc1cccc2c1CCN(Cc1ccc(Cl)cc1)C2=O)N1CCOCC1`: -60.2%; for `CC(C)(C)NC(=O)C(c1ccco1)N(C(=O)Cn1nnc(-c2ccc(F)cc2)n1)c1ccccc1` (stereo not drawn): -17.5%.
Next, `Cc1ccc(-n2cccn2)c([C@@H]2C[C@H]3CN(C)C(=O)[C@]34CCCN24)c1`: -61.1%.
In the case of `O=C(c1cc(COc2ccc(F)cc2F)on1)N1CCSCC1`, the “hERG current change (%, negative = inhibition) at 10uM” value was determined as -11.7%.
Regarding `Cc1ccc(OCc2ccccc2Br)c([N+](=O)[O-])n1`, the “hERG current change (%, negative = inhibition) at 10uM” value was 16.7%.
The same measure for `CCOC(=O)c1ccc(N2C(=O)CC(C3CCCO3)C2=O)cc1` (stereo not drawn): -11.2%; for `Cc1cccc(N2CCN(CC(=O)Nc3ccc(-n4cnnn4)cc3)CC2)c1C`: 12.8%.
The same measure for `COC(=O)c1cc(Br)c(=O)n(CCc2ccc(F)cc2)c1`: -24.9%.
Next, `Cc1oncc1-c1cn2ccccc2n1`: 6.61%; `O=C(CCc1ccccc1)NCC(c1ccco1)N1CCc2ccccc21` (stereo not drawn): -56.2%; `COCCOC(=O)C1=C(C)Nc2ncnn2C1c1ccco1` (stereo not drawn): 2.64%.
